Shown is part of a subset that was picked to be rich in hits.
Methyltransferases: Primary Screen for Target Class Profiling of Small Molecule Inhibitors of Methyltransferases | purified enzyme, MTase-Glo SAH luminescence; hits give low values | calls only at 40 µM | hit rate 3.9% among 25,000 | AID 1745853, 2022; call rule not given here
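Each enzyme was assayed with SAM and its substrate. SAH formation detected by MTase-Glo luminescence; single-point 40 uM screen[…].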
MTase-Glo ctr: Counterscreen for Target Class Profiling of Small Molecule Inhibitors of Methyltransferases; shares compounds with Methyltransferases; MTase-Glo coupled enzymes, SAH conversion luminescence, no MTase; Potency, µM (titrated, usually from 57.3 µM), without a hit: top-dose activity change, negative = inhibition, usual class: inhibitors; hit rate 6% among 180; active = well fitted inhibition curve with a large enough effect; inconclusive = small, poorly fitted or top-dose-only effect; also: potency is read from the fitted curve at half-maximal effect
An asterisk follows results filed as active; i = inactive; ? = inconclusive; + = active, no number; [ ] = another dose, or the depositor's remark. % is scaled to controls: 0 for no effect and ±100 for the full control effect.

SMILES | Methyltransferases | others
CC(C)n1c(=O)c2ccc(C(=O)NC3CCCC3)cc2n2c(=O)n(CC(=O)Nc3ccccc3F)nc12 | i
CCCn1c(=O)c2ccc(C(=O)NC(C)C)cc2n2c(=O)n(C)nc12 | i
Cc1cnc(CC2CCN(C(=O)Nc3ccc4c(c3)OCCO4)C2)n1C1CC1 (stereo not drawn) | i
O=C1c2cc(N3CCOCC3)nc(-c3cccc(CO)c3)c2CN1c1ccccc1 | i
C1COC(NC(C2CC2)C2CC2)=N1 | i
CC1CCC(NC(=O)c2cc3n(n2)CC(C)(C(=O)NC2CCCCC2)N(C)C3=O)CC1 (stereo not drawn) | i
O=C(N[C@H](C1CCNCC1)C1CC(O)C1)c1ccc2nccnc2c1 (stereo partly drawn) | + | MTase-Glo ctr=3.4%
CCNc1ncnc2sc3c(c12)CCN(C(=O)COC)C3 | i
CCCn1c(C)cnc1CCNC(=O)CC1CCN(C(C)=O)CC1 | i
COc1ccc(CNc2cc3c(cn2)CN(Cc2ccccc2)CCN3)cc1OC | + | MTase-Glo ctr=-1.0%[85.7 µM]
CCCn1c(=O)c2ccccc2n2c(SCC(=O)N3CCN(c4ccccc4F)CC3)nnc12 | i
CCc1nc(NCc2cn[nH]c2-c2ccc(Cl)cc2)c2cnn(C)c2n1 | i
CCCn1c(=O)c2ccc(C(=O)NC3CCCC3)cc2n2c(SCC(=O)NC3CCCCC3)nnc12 | i
COc1ccc(-c2nnc3n(Cc4ccccc4)c(=O)c4ccccc4n23)cc1OC | i
COc1ccc(NC(=O)N2CCn3cccc3C2C)c(OC)c1 (stereo not drawn) | i
COc1ccc(C(=O)NCCc2ncc(C)n2C2CC2)cn1 | i
Cc1nccn1CCC1CCN(c2nccc(-c3ccccn3)n2)CC1 | + | MTase-Glo ctr=3.9%
COCCN1CCCC(c2[nH]ccc2C(=O)NCCc2nc3ccccc3[nH]2)C1 (stereo not drawn) | i
Cc1ccc(NC(=O)N2CCc3c(c4ccccc4n3CC3CC3)C2)cc1 | + | MTase-Glo ctr=5.1%
CC1(C(=O)NC2CCCC2)Cn2c(ccc2-c2ccco2)C(=O)N1Cc1ccco1 (stereo not drawn) | i
O=C(NCc1cccc(O)c1)c1cc2cc(F)ccc2[nH]1 | i
Cc1cc(C)c(S(=O)(=O)N(Cc2ccc(-c3cccc(S(C)(=O)=O)c3)cc2)Cc2ccc(C(F)(F)F)o2)c(C)c1 | i
Cn1c(=O)n(C)c2cc(S(=O)(=O)Nc3cccc4c3CCCC4)ccc21 | i
CC(C)Cn1c(=O)c2ccccc2n2c(=O)n(CC(=O)Nc3ccc(F)cc3)nc12 | i
COc1cc(C(C)=O)ccc1O[C@@H]1O[C@H](CO[C@@H]2O[C@@H](C)[C@H](O)[C@@H](O)[C@H]2O)[C@@H](O)[C@H](O)[C@H]1O | i
SMILES | Methyltransferases | others
CS(=O)(=O)N[C@H]1C[C@H]2C(=O)NC[C@@H](CCC(=O)N3CCCCC3)N2C1 | i
COc1ccc(-c2cc(-c3cnn(C)c3)cn3cncc23)cn1 | + | MTase-Glo ctr=?
Cc1nn(-c2ccccc2)c2c1C(C(C)C)N(C1CN([S+](=O)([O-])c3cccc(C(F)(F)F)c3)C1)C2=O (stereo not drawn) | i
CCNc1nccc(N2CCC(CC(=O)N3CCN(c4ccccc4F)CC3)CC2)n1 | + | MTase-Glo ctr=2.9%
O=C1NCCN1C1CCN(Cc2cccnc2)CC1 | i
COc1ccc(C2(CNC(=O)[C@](C)(Cc3c[nH]c4ccccc34)NC(=O)Nc3ccc([N+](=O)[O-])cc3)CCCCC2)nc1 | i
COc1ccc(CCN2C(=O)c3nc4ccccc4n3CC2(C)C(=O)NC2CCCC2)cc1OC (stereo not drawn) | i
Cn1cc(-c2cnc(Nc3cccnc3)c3c2CCO3)cn1 | i
CCCN(C)C(=O)CCc1ccnc(N2CCOCC2)c1 | i
c1ccc(CN2CCNc3cnc(Nc4ccc(N5CCOCC5)cc4)cc3C2)cc1 | + | MTase-Glo ctr=3.3%[85.7 µM]
CCC1Oc2ccc(NS(=O)(=O)c3ccc(Cl)cc3)cc2CN(Cc2ccc(F)cc2)C1=O (stereo not drawn) | + | MTase-Glo ctr=-7.6%
NS(=O)(=O)c1ccc(C(=O)NC(Cc2ccncc2)C2CC(O)C2)cc1 (stereo not drawn) | i
O=C1C(Cl)=C(N2CCOCC2)C(=O)N1c1ccc(Cl)c(Cl)c1 | i
Cc1onc(-c2ccccc2)c1C(=O)N1CCN(c2ccc([N+](=O)[O-])cc2Cl)CC1 | i
CCOC(=O)c1cc2n(n1)CC(C)(C(=O)NC1CCCCC1)N(Cc1ccccc1Cl)C2=O (stereo not drawn) | i
NCC1CCN(c2nccc(-c3ccc4ccccc4c3)n2)CC1 | i
COc1cc([C@H]2OC[C@@H]3[C@@H](c4ccc(O[C@@H]5O[C@H](CO)[C@@H](O)[C@H](O)[C@H]5O)c(OC)c4)OC[C@]23O)ccc1O | i
Cc1cnc(CCNC(=O)Cc2ccncc2)n1CC1CC1 | i
CCN(CC)CCNC(=O)c1cc2n(n1)CC(C)(C(=O)NCc1ccc(F)cc1)N(C)C2=O (stereo not drawn) | i
CC1=C[C@@H](CNS(C)(=O)=O)[C@H](C(C)C)C[C@H]1CC(=O)Nc1ccccn1 | i
CCn1c(=O)n(CC)c2cc(S(=O)(=O)Nc3ccc(Cl)cc3)ccc21 | i
COc1cccc(Nc2cc3c(cn2)CN(Cc2cccnc2)CCN3)c1 | + | MTase-Glo ctr=-5.0%[85.7 µM]
O=C(O)c1cccc(C2CCCN(C(=O)c3c(F)cccc3Cl)C2)c1 (stereo not drawn) | i
CCCCNC(=O)[C@@H]1Cc2ccccc2N1C(=O)[C@@H](N)CC | i
Cc1cnc(CCNC(=O)c2ccc(C#N)cc2)n1C1CC1 | i
SMILES | Methyltransferases | others
Cc1cnc(C(=O)NCCc2ccc(S(=O)(=O)NC(=O)NC3CCCCC3)cc2)cn1 | i
COc1ccc(-c2cc3c(cn2)CN(CCc2ccccc2)CCN3)cc1OC | + | MTase-Glo ctr=?
Cc1cnc(CCNC(=O)c2cccs2)n1C1CCC1 | + | MTase-Glo ctr=3.2%
CC(CN1C(=O)c2ccc(-c3ccco3)n2CC1(C)C(=O)NC1CCCCCCC1)c1ccccc1 (stereo not drawn) | i
OC[C@@H]1CNC[C@H]1C1CCN(Cc2ccncc2F)CC1 | i
CCC1CCCCN1CCCNC(=O)CCn1ccc2cc(S(=O)(=O)N3CCCCC3)ccc21 (stereo not drawn) | i
CCOc1ccc(-c2ccnc(NC[C@@H]3CCCO3)n2)cc1C(=O)O | i
Cc1cc(C)cc(N2C(=O)CSc3c(c4ccccc4n3C)C2C(=O)NCCCOC(C)C)c1 (stereo not drawn) | i
COc1cc(OC)cc(N2C(=O)CSc3c(c4ccccc4n3C)C2C(=O)NCc2ccccc2OC)c1 (stereo not drawn) | i
COc1ccc(C(=O)Nc2cnc3c(c2)CCC3)cc1 | i
CCc1cccc(N2C(=O)c3cc(-c4ccc(OC)cc4)nn3CC2(C)C(=O)NCc2ccccc2)c1 (stereo not drawn) | i
O=C(C1CCC(=O)N(C2CCCC2)C1)N1CCN(c2nccs2)CC1 (stereo not drawn) | i
COc1ccc2cc3n(c2c1)CC(C)(C(=O)NC1CCCCCC1)N(Cc1cccnc1)C3=O (stereo not drawn) | i

Screening results deposited in PubChem by National Center for Advancing Translational Sciences (NCATS).
